In the library only some 13% were active in any assay of this set; here they are far more common.
Pf growth 48h – P. falciparum growth inhibition at 48 hours (one generation); 5.9% of 310,000 active; Potency, µM (doses to about 28.7 µM), for inactives: at the highest dose activity change, negative = inhibition, hits mostly inhibitors; P. falciparum luciferase growth in erythrocytes, 48 h; further: potency means the concentration at half of the fitted maximal effect
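Parasite viability was followed by luminescence of a genomically integrated firefly luciferase. Cultures held 0.1% parasitemia at 2% hematocrit (final), incubated under 5% CO2 at 37 C.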
HCV inhibitor – inhibitors of hepatitis C virus infection. Huh7.5.1 HCVcc-Cre infection, luciferase reporter, 44 h. Potency, µM (series often up to 41.8 µM), inactives show at the highest dose activity change, negative = inhibition, actives largely listed as inhibitors. 3.4% of 340,000 active; further: potency means the concentration at half of the fitted maximal effect
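Whole-lifecycle infectious HCVcc-Cre system; cells 1,000/well, compound then virus (~0.5 moi) added 4 h after plating, 44 h culture. Luciferase read 15 sec following 15 min substrate incubation, room temp.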
HCMV inh – inhibitors of human cytomegalovirus | 4.5% of 410,000 active | activity change, negative = inhibition, % at 57.5 µM | AID 1259415 | HFF cells, HCMV-luciferase reporter, 72 h; active compounds read low; in the data active means activity change below about -60%; inconclusive means no clear call, values can overlap the other calls; inactive means above about -39%
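Screen run at 2 compound doses on HFFs infected with reporter HCMV, MOI 1 PFU/cell. Luciferase activity from cell lysates at 72 h post infection gave inhibition relative to buffer-only and Salinomycin wells.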
Pf growth 96h – P. falciparum growth inhibition at 96 hour, primary screen for plastid delayed-death inhibitors. P. falciparum luciferase reporter growth, 96 h. Potency, µM (top dose mostly 28.7 µM), for inactives: top-dose activity change, negative = inhibition, actives largely listed as inhibitors. 6.9% of 320,000 active. AID 504834; further: potency means the concentration at half of the fitted maximal effect
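Cell-based qHTS: luciferase-tagged P. falciparum in erythrocytes (2% hematocrit, 0.05% parasitemia final) incubated with compounds for 96 hours, 37 C, 5% CO2; luciferase detection reagent then added and luminescence measured.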
* marks the source's active call; other numbers are inactive results; ? = inconclusive; / = not tested or not shown; [ ] = another dose, or the depositor's remark. Unless noted, the call rests on the fitted dose curve; in most records, active means well fitted inhibition curve with a large enough effect; inconclusive means small, poorly fitted or top-dose-only effect, or another doubt; inactive means no such curve, though single readings can be large or run the other way. On the % scale 0 is the no-effect control and ±100 the full control effect.

SMILES	Pf growth 48h	HCV inhibitor	HCMV inh	Pf growth 96h
O=C(/C=C/c1ccccc1)n1cnnc1SC/C=C/c1ccccc1	41%	13%	61	27%
CCOC(=O)c1[nH]c(C)c(CCC(=O)Nc2cccc(SC)c2)c1C	/	/	-16	/
O=S(=O)(c1ccc2nc(Nc3ccccc3)ccc2c1)N1CCCCC1	10µM*	-25%	-4	?
COc1cc(/C=C/C(=O)Nc2cccc(S(=O)(=O)NC3=NCCCCC3)c2)ccc1OCC#N	10µM*	6.3µM*	-31	?
CN(c1ccc(C(=O)N2CCN(c3ccccc3F)CC2)cc1)S(=O)(=O)c1ccccc1	34%	?	-24	-3%
CCCC(=O)Oc1c(Sc2ccc(C)cc2)c(C)nn1-c1ccccc1	/	/	-7	/
COc1cc(C(=O)NC(=S)Nc2ccc([N+](=O)[O-])cc2)cc(OC)c1OC	-10%	27%	-18	0%
CCOC(=O)c1ccc(NC(=O)c2noc3c2CCCC3)cc1	/	/	33	/
O=C(CSc1nnnn1C1CCCC1)Nc1cccc(NC(=O)c2ccco2)c1	-14%	-12%	-70*	?
COC(=O)c1c(C)n(-c2ccc(OC)cc2)c2ccc(O)cc12	12µM*	11µM*	-38	20%
O=C(Nc1cccc(Cl)c1)c1ccc(OC(=S)N2CCOCC2)cc1	370%	13µM*	?	-11%
COc1ccc(OC)c2sc(NC(=O)c3ccc(S(=O)(=O)N4CCCC4)cc3)nc12	/	/	-20	/
CN(C(=O)c1ccc(NC(=O)Cc2ccc(NC(=O)C3CCCN(S(=O)(=O)c4cccc([N+](=O)[O-])c4)C3)cc2)cc1)C1CCCC1 (stereo unspecified)	/	?	-21	/
CCN(CC(=O)NCc1cccs1)C(=O)/C=C/c1cccc(Br)c1	5%	3%	-29	-1%
COc1ccc(C)cc1NC(=O)c1sc2nc(C)nc(N3CCOCC3)c2c1C	?	?	6	?
O=C(Cc1ccc(Cl)cc1)NCC(c1cccs1)S(=O)(=O)c1ccc(F)cc1 (stereo unspecified)	/	/	-11	/
Cc1cc2nc(C(C)(C)C)c(Cc3cccc(F)c3)n2c(C)c1Br	/	/	31	/
CCOC(=O)c1cnc(-n2nc(C)cc2C)nc1NNc1cc(-c2ccccc2)nc(C)n1	?	-23%	/	?
O=C(Nc1ccc(Br)cc1F)C(NS(=O)(=O)c1cccc2nsnc12)c1ccccc1 (stereo unspecified)	/	/	6	/
Cc1ccc(N2C(=O)c3oc4cc(C)c(C)cc4c(=O)c3C2c2cccc(O)c2)nc1 (stereo unspecified)	/	/	7	/
O=C(NCc1ccc(F)cc1)c1cc2c(s1)CS(=O)(=O)C2	2%	0%	-15	6.6µM*
CCN(CC)S(=O)(=O)c1ccc(N2CCOCC2)c(NC(=O)Cc2ccc(Cl)cc2)c1	12µM*	?	?	12µM*
COc1ccc(C(=O)NC(=S)NNC(=O)c2ccc3ccccc3n2)cc1	?	11µM*	-97*	?
CCN1CCCC1CNC(=O)c1ccc(Sc2ccccc2Cl)c([N+](=O)[O-])c1 (stereo unspecified)	?	5.6µM*	?	2%
COc1cccc(CNC(=O)CSC2=Nc3ccccc3C3=NC(C(C)C)C(=O)N23)c1 (stereo unspecified)	/	/	-5	/
SMILES	Pf growth 48h	HCV inhibitor	HCMV inh	Pf growth 96h
O=S(=O)(NC1c2cccc3cccc(c23)C1N1CCNCC1)c1ccccc1 (stereo unspecified)	?	?	21	3%
COc1cccc(Nc2ccc(N3CCCCC3)cc2)c1OC	4.7µM*	/	-99*	2.3µM*
CN(C[C@@H](CC1CCCCC1)N(C[C@H](Cc1ccccc1)N(CCc1ccccc1)N=O)N=O)N=O	?	15%	6	12µM*
COc1ccc(C(=O)N(C)c2ccccc2C(=O)NCCc2ccccc2)cc1	-14%	?	-97*	?
CSc1ncccc1C(=O)N1CCCC(C(=O)c2cc(F)ccc2F)C1 (stereo unspecified)	-11%	-4%	-14	9.3µM*
O=C(Cc1cccc(NC(=O)C2CCN(C(=O)CCc3ccccc3)CC2)c1)Nc1cccc(C(=O)N2CCCC2)c1	12µM*	2%	45	?
Cc1ccc(O)c(N=Nc2ccc(S(=O)(=O)N3CCOCC3)cc2)c1	5.2µM*	1%	?	?
COc1ccc([C@H]2CC(=O)C=C(c3ccc(-c4ccccc4)c(F)c3)C2)cc1	60%	0%	-29	35%
Cc1cccc(N2CCN(S(=O)(=O)c3c(C)[nH]c(C)c3C(=O)N3CCCCC3)CC2)c1C	9.3µM*	11%	-17	?
Cc1ccc(O)c(-c2cc(C(=O)NCc3ccncc3)[nH]n2)c1	2.9µM*	-10%	-16	4.1µM*
COc1ccc(-c2onc(C)c2C)cc1S(=O)(=O)N1CCC(C)CC1	/	/	-79*	/
CC(=O)C1C(c2ccc(F)cc2)NC(=O)NC1(O)C(F)(F)F (stereo unspecified)	18%	37%	/	?
Cc1ccccc1NC(=O)COc1coc(CN2CCN(c3ccccc3)CC2)cc1=O	?	?	-35	-21%
O=C(CC1SC(N2CCCC2)=NC1=O)Nc1ccc(C(=O)Nc2ncccc2O)cc1 (stereo unspecified)	2.6µM*	8%	-14	?
C/C(=N\NC(=O)COc1ccccc1-c1ccccc1)c1ccc(O)cc1O	?	11µM*	-76*	?
COc1ccc(-c2csc(-c3nc(-c4ccc(Br)s4)cs3)n2)cc1F	/	/	3	/
CCCc1c(C(=O)N/N=C(\C)c2ccccc2O)nnn1-c1nonc1N	/	/	-36	/
COc1cc(Cl)c(C)cc1NC(=O)CCn1cnc2onc(-c3ccc(F)cc3)c2c1=O	/	/	-11	/
CCOC(=O)c1ccc(NC(=O)CSc2nnc(Cc3cccs3)n2C)cc1	?	?	28	8.3µM*
Cc1[nH]c(=O)[nH]c(=O)c1S(=O)(=O)N1CCN(c2ccccc2Cl)CC1	/	/	-3	/
CC(=O)Nc1ccc(S(=O)(=O)NCCC(=O)OCc2csc(CC(=O)Nc3ccccc3C)n2)cc1	12µM*	5%	7	?
COc1ccc(Cl)cc1NC(=O)Cn1ccn(-c2cc(C)cc(C)c2)c(=O)c1=O	/	/	109	/
O=C(NC1CCCCCCC1)c1ccccc1O	12µM*	-1%	91	?
COc1ccc(Nc2nc(NCC3CCCO3)nc(N)c2[N+](=O)[O-])cc1 (stereo unspecified)	?	?	28	?
CCOC(=O)c1[nH]c(C)c(CCC(=O)O)c1C	16%	17%	-8	-28%
SMILES	Pf growth 48h	HCV inhibitor	HCMV inh	Pf growth 96h
Cc1ccc(Nc2nc(C(=O)N3CCC(C(=O)NCCN4CCOCC4)CC3)cs2)cc1	?	19%	27	4.7µM*
Cc1ccc(C)c(COc2coc(CN3CCN(C(=O)c4ccco4)CC3)cc2=O)c1	12µM*	4%	-17	?
Cc1nn(-c2cccc(Cl)c2)nc1C(=O)Nc1cccc(C(=O)NC2CC2)c1	15µM*	10µM*	4	?
COc1ccc2nc(SCC(=O)Nc3ccc(S(=O)(=O)N4CCCC4)cc3)c(C#N)cc2c1	3.3µM*	?	?	?
CC(C)c1ccc(NC2CCCN(C(=O)c3cc(C(C)C)nc(N)n3)C2)cc1 (stereo unspecified)	14%	-18%	-6	15µM*
CN(C)S(=O)(=O)c1ccc(NC(=O)c2cc3ccccc3o2)cc1	-12%	-24%	-12	13µM*

Source: PubChem BioAssay (National Center for Advancing Translational Sciences (NCATS))
